The structures appear in SMILES notation. The list shows a part of the results. Results filed as inconclusive are left out. The source made the active and inactive calls. Calls come from the whole dose curve; as a rule, active = well fitted inhibition curve with a large enough effect; inconclusive = small, poorly fitted or top-dose-only effect; inactive = no such curve, though single readings can be large or run the other way.

The experiment in a line: qHTS Assay for Inhibitors of MBNL1-poly(CUG) RNA binding: Counterscreen HTRF assay. To be noted: His-Menin/biotin-MLL peptide TR-FRET counterscreen; series mostly up to 57.6 µM. From the text:
NIH Chemical Genomics Center [NCGC] NIH Molecular Libraries Probe Production Centers Network [MLPCN] MLPCN Grant: R03 MH087421-01 Assay Submitter (PI): Charles Thornton NCGC Assay Overview: Expanded CTG repeats in the 3' untranslated region of the DM protein kinase (DMPK) gene causes type I myotonic dystrophy (DM1). DM1 is a multi-systemic disease with a prevalence of 1/7000. Clinical features include myotonia, progressive muscle weakness and wasting, cardiac arrhythmia, insulin resistance, hypersomnolence, cataracts, and other symptoms. The pathogenic effect of expanded CTG repeats stems from deleterious effects of the mutant transcript. CUGexp mRNA accumulates in nuclear foci and sequesters proteins of the muscleblind family, of which MBNL1 is the most common family member in skeletal muscles. […] This brings the terbium label within close proximity to XL665 to allow time-resolved fluorescence resonance energy transfer (TR-FRET). […]
This assay uses a ratiometric measurement of TR-FRET binding assay with His-Menin and Biotin-MLL peptide. […] (3) Add 1 ul of 0.22 ng/ul terbium labeled anti-His antibody (0.055 ng/ul final concentration) (4) Add 1 ul of 20 nM streptavidin-XL665 (5 nM final concentration) (5) Incubate 60 min at room temperature (6) Detect the assay plate in a EnVision plate reader (PerkinElmer) with Ex=340 nm, Em1=665 nm and Em2=545 nm.
(In general: Quantitative high-throughput screening tests each substance at several concentrations.)
With `CCOC(=O)c1c(C)[nH]c2c1-c1ccccc1C(=O)C2=O`, the call was inactive.
Next, `NCCC[C@H](N)CC(=O)N[C@H]1CNC(=O)[C@H]([C@H]2C[C@H](O)NC(N)=N2)NC(=O)/C(=C/NC(N)=O)NC(=O)[C@H](CO)NC(=O)[C@H](CO)NC1=O`: “inactive”.

The record behind these values is PubChem BioAssay AID651843 (National Center for Advancing Translational Sciences (NCATS), 2012).
